Results with a measured potency or affinity are listed apart.
What follows are compounds tested on Cryptococcus neoformans. Conditions: Concentration 32 ug.mL-1; ASSAY_TEST Inhibition of Fungal Growth; detection method Resazurin; Absorption (OD600-OD570); plate type 384well; NBS; CORNING #3640.

First: Cc1ccc(NC(=O)Cn2nc3c(Oc4ccccc4C)nccn3c2=O)cc1F
Second: COc1ccc(NC(=O)Cn2nc3c(Oc4ccccc4)nccn3c2=O)cc1OC
The Inhibition of the first is lower: -11.02% for the first, -7.08% for the second.

Compared with `COc1ccc(NC(=O)Cn2nc3c(Sc4ccccc4)nccn3c2=O)c(OC)c1`, `CCc1ccccc1NC(=O)Cn1nc2c(Sc3ccc(C)cc3C)nccn2c1=O` is lower in Inhibition: -16.55% for the first, -23.87% for the second.

First: Cc1cccc(NC(=O)Cn2nc3ccc(-c4ccc(C)c(C)c4)nn3c2=O)c1
Second: Cc1cc(C)cc(NC(=O)Cn2nc3c4cc(-c5ccc(C)c(C)c5)nn4ccn3c2=O)c1
The Inhibition of the first is higher: -12.34% for the first, -17.96% for the second.

Compared with `CCOC(=O)c1ccc(NC(=O)Cn2nc3ccc(Sc4ccccc4)nn3c2=O)cc1`, `CC(C)c1ccc(NC(=O)Cn2nc3ccc(SCc4ccc(Cl)cc4)nn3c2=O)cc1` is lower in Inhibition: -9.53% for the first, -27.26% for the second.

Going from `NC(=O)CSc1nnc2c(=O)n(-c3ccccc3)ccn12` to `COc1cccc(-n2ccn3c(SCC(=O)Nc4ccccc4Cl)nnc3c2=O)c1`, the Inhibition rises from -20.31% to -13.6%.

First: O=C(Cn1nc2c(=O)n(-c3ccc(Br)cc3)ccn2c1=O)Nc1ccc(F)cc1F
Second: O=C(Cn1nc2c3cc(-c4ccc(Cl)cc4)nn3ccn2c1=O)Nc1ccc(F)cc1
The Inhibition of the first is lower: -12.15% for the first, -10.24% for the second.

Compared with `CSc1cccc(NC(=O)Cn2c(=O)c3nnc(C)n3c3ccccc32)c1`, `CCc1cccc(NC(=O)Cn2c(=O)c3nnc(C(C)C)n3c3ccccc32)c1` is lower in Inhibition: -2.25% for the first, -21.01% for the second.

First: Cc1cc(C)cc(Nc2nc(C)cc3nn(CC(=O)Nc4ccccc4)c(=O)n23)c1
Second: Cc1cc(C)cc(NC(=O)Cn2nc3ccc(SC(C)(C)C)nn3c2=O)c1
The Inhibition of the first is higher: -8.58% for the first, -18.29% for the second.

First: Cc1ccc(-c2ccc3nn(Cc4nc(-c5ccc(Cl)cc5)no4)c(=O)n3n2)cc1C
Second: O=c1n(Cc2nc(-c3ccc4c(c3)OCO4)no2)nc2ccc(-c3ccccc3)nn12
The Inhibition of the first is higher: -12.88% for the first, -13.29% for the second.

Compared with `Cc1ccc(NC(=O)Cn2nc3c(SCc4ccc(Cl)cc4)nccn3c2=O)cc1F`, `CSc1cccc(NC(=O)Cn2nc3c(N4CCCC4)nccn3c2=O)c1` is higher in Inhibition: -12.99% for the first, -5.38% for the second.

Going from `COc1ccc(NC(=O)C(C)Sc2nnc3c(=O)n(-c4ccc(C)c(C)c4)ccn23)cc1` (stereo not given) to `Cc1ccc(-n2ccn3c(SCC(=O)c4c[nH]c5ccccc45)nnc3c2=O)cc1C`, the Inhibition rises from -9% to -5.1%.

Going from `O=C(Cn1nc2c(N3CCSCC3)nc3ccccc3n2c1=O)Nc1ccc(Br)cc1` to `COc1ccc(NC(=O)Cn2nc3c(N4CCCC4)nccn3c2=O)cc1`, the Inhibition rises from -9.72% to -6.3%.

Going from `CCCCn1c(=O)c2sccc2n2c(=O)n(CC(=O)c3cccc(OC)c3)nc12` to `COc1cccc(C(=O)Cn2nc3n(CCC(C)C)c(=O)c4sccc4n3c2=O)c1`, the Inhibition rises from -15.97% to -5.93%.

First: CCCc1nnc2c(=O)n(CC(=O)N3CCCc4ccccc43)c3ccccc3n12
Second: Cc1ccc(-c2cc3c4nnc(CCC(=O)N5CCN(c6ccccn6)CC5)n4ccn3n2)cc1C
The Inhibition of the first is lower: -21.26% for the first, -12.2% for the second.

Going from `CCc1nnc2c(S(=O)(=O)N(Cc3ccc(F)cc3)c3ccc(Cl)cc3)cccn12` to `CCOc1ccc(N(Cc2ccccc2)S(=O)(=O)c2ccc3nncn3c2)cc1`, the Inhibition rises from -6.36% to -0.95%.

First: COc1ccc(NC(=O)c2ccc3nn(CC(=O)Nc4cccc(SC)c4)c(=O)n3c2)cc1
Second: Cc1cc(C)c(NC(=O)CSc2nnc3ccc(C(=O)Nc4cccc(F)c4)cn23)c(C)c1
The Inhibition of the first is lower: -24.03% for the first, -5.55% for the second.

First: COc1ccc(-c2cc3c4nnc(SCC(=O)Nc5ccccc5F)n4ccn3n2)cc1
Second: COc1ccc(-c2cc3c4nnc(SCC(=O)Nc5ccc(C)c(F)c5)n4ccn3n2)cc1
The Inhibition of the first is lower: -26.1% for the first, -5.86% for the second.

Going from `Cc1cc(Br)ccc1NC(=O)Cn1nc2c(SC3CCCCC3)nccn2c1=O` to `N#Cc1cccc(Cn2nc3ccc(S(=O)(=O)N4CCCCCC4)cn3c2=O)c1`, the Inhibition rises from -21.25% to -9.97%.

Compared with `Cc1cccc(CN(c2cccc(F)c2)S(=O)(=O)c2ccc3nncn3c2)c1`, `O=c1n(Cc2ccc(Cl)cc2)nc2ccc(-c3ccccc3)nn12` is lower in Inhibition: -4.78% for the first, -18.7% for the second.

Compared with `Cc1ccc(Nc2cc(C)n3c(=O)n(CCOc4ccc(F)cc4)nc3n2)cc1`, `O=C(CSc1nnc2c3cc(-c4ccc(F)cc4)nn3ccn12)Nc1ccccc1C(F)(F)F` is lower in Inhibition: -10.19% for the first, -18.14% for the second.

From ChEMBL document CHEMBL4513146, “CO-ADD screening of Karazin Kharkiv National University (Ukraine) compounds”
